The text below walks through data of PubChem BioAssay (NCATS).

Test [1] is described as follows: qHTS of pediatric cancer cell lines to identify multiple opportunities for drug repurposing: Primary screen for U-2 OS cells (AID 1347096). Note: nearly all actives have a fitted effect of over 50% in size. Note: potency is the fitted concentration of half-maximal effect. The procedure, abridged: (§1)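 Cells (500-1,000/well) in growth media were settled 5 h at 37 degrees C, then given compounds for 48 h. Viability was read as CellTiter-Glo luminescence. Primary runs used MIPE at 11 points (0.78 nM-46 µM) and NPC at 8 points (0.59 nM-46 µM); follow-ups used 11 points.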
Background: In qHTS, concentration-response curves come from the screen itself.

The nature of test [2]: qHTS of pediatric cancer cell lines to identify multiple opportunities for drug repurposing: Primary screen for Saos-2 cells (AID 1347097). Note: nearly all actives have a fitted effect of over 40% in size. Note: potency is the fitted concentration of half-maximal effect. The procedure, abridged:
(§2)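 Viability was measured as metabolically active cells after 48 hours of treatment, read by CellTiter-Glo luminescence. Compounds were tested at multiple final concentrations, giving concentration-response curves.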

The nature of test [3]: qHTS of pediatric cancer cell lines to identify multiple opportunities for drug repurposing: Primary screen for SK-N-SH cells (AID 1347098). Note: nearly all actives have a fitted effect of over 65% in size. Note: potency is the fitted concentration of half-maximal effect. The procedure, abridged: (§3)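 Cells (500-1,000/well) rested 5 h, then received compounds for 48 h; metabolically active cells were measured by CellTiter-Glo luminescence. Final concentrations spanned up to 46 µM (MIPE, 11-point) or 0.59 nM-46 µM (NPC, 8-point) in primary screens, 11-point in follow-ups.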

The nature of test [4]: qHTS of pediatric cancer cell lines to identify multiple opportunities for drug repurposing: Primary screen for NB1643 cells (AID 1347099). Note: nearly all actives have a fitted effect of over 50% in size. Note: potency is the fitted concentration of half-maximal effect. The procedure, abridged: as §2
A short description of test [5]: qHTS of pediatric cancer cell lines to identify multiple opportunities for drug repurposing: Primary screen for LAN-5 cells (AID 1347100). Note: potency is the fitted concentration of half-maximal effect. Put shortly:
as §1

Test [6] is described as follows: qHTS of pediatric cancer cell lines to identify multiple opportunities for drug repurposing: Primary screen for BT-12 cells (AID 1347101). Note: nearly all actives have a fitted effect of over 25% in size. Note: potency is the fitted concentration of half-maximal effect. Put shortly: as §3
Test [7] in a line: qHTS of pediatric cancer cell lines to identify multiple opportunities for drug repurposing: Primary screen for Rh18 cells (AID 1347102). Note: nearly all actives have a fitted effect of over 65% in size. Note: potency is the fitted concentration of half-maximal effect. The procedure, abridged: as §1
Test [8] in a line: qHTS of pediatric cancer cell lines to identify multiple opportunities for drug repurposing: Primary screen for OHS-50 cells (AID 1347103). Note: nearly all actives have a fitted effect of over 40% in size. Note: potency is the fitted concentration of half-maximal effect. The procedure, abridged: as §3
A short description of test [9]: qHTS of pediatric cancer cell lines to identify multiple opportunities for drug repurposing: Primary screen for RD cells (AID 1347104). Note: nearly all actives have a fitted effect of over 55% in size. Put shortly:
as §2

A short description of test [10]: qHTS of pediatric cancer cell lines to identify multiple opportunities for drug repurposing: Primary screen for MG 63 (6-TG R) cells (AID 1347105). Note: nearly all actives have a fitted effect of over 50% in size. Put shortly:
as §2

Test [11] can be described thus: qHTS of pediatric cancer cell lines to identify multiple opportunities for drug repurposing: Primary screen for control Hh wild type fibroblast cells (AID 1347106).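 Note: series mostly up to about 46 µM; a drop in luminescence marks cytotoxicity and a rise apparent proliferation; nearly all actives have a fitted effect of over 55% in size.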 Put shortly: as §1
Test [12] is described as follows: qHTS of pediatric cancer cell lines to identify multiple opportunities for drug repurposing: Primary screen for Rh30 cells (AID 1347107). Note: series mostly up to about 46 µM; nearly all actives have a fitted effect of over 75% in size. Put shortly:
as §1

The nature of test [13]: qHTS of pediatric cancer cell lines to identify multiple opportunities for drug repurposing: Primary screen for Rh41 cells (AID 1347108).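 Note: series mostly up to about 46 µM; luminescence drop marks cytotoxic hits; nearly all actives have a fitted effect of over 70% in size.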 The procedure, abridged:
as §2

The nature of test [14]: qHTS of pediatric cancer cell lines to identify multiple opportunities for drug repurposing: Confirmatory screen for BT-12 cells (AID 1347112). Note: nearly all actives have a fitted effect of over 55% in size. The procedure, abridged:
as §1

A short description of test [15]: qHTS of pediatric cancer cell lines to identify multiple opportunities for drug repurposing: Confirmatory screen for LAN-5 cells (AID 1347113). Note: nearly all actives have a fitted effect of over 65% in size. Note: potency is the fitted concentration of half-maximal effect. Put shortly: as §1
A short description of test [16]: qHTS of pediatric cancer cell lines to identify multiple opportunities for drug repurposing: Confirmatory screen for DAOY cells (AID 1347114). Note: nearly all actives have a fitted effect of over 65% in size. Note: potency is the fitted concentration of half-maximal effect. Put shortly: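 Viability measured as metabolically active cells via CellTiter-Glo luminescence following 48 hours of compound exposure, 11-point dilutions in confirmatory testing. 500-1,000 cells/well plated 5 hours before dosing; controls were DMSO and 2.3 µM bortezomib.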

A short description of test [17]: qHTS of pediatric cancer cell lines to identify multiple opportunities for drug repurposing: Confirmatory screen for NB-EBc1 cells (AID 1347115).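 Note: cells exposed to compound for 48 h before the viability read; nearly all actives have a fitted effect of over 45% in size.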 Note: potency is the fitted concentration of half-maximal effect. The procedure, abridged: as §1
The nature of test [18]: qHTS of pediatric cancer cell lines to identify multiple opportunities for drug repurposing: Confirmatory screen for NB1643 cells (AID 1347109). Note: nearly all actives have a fitted effect of over 45% in size. Note: potency is the fitted concentration of half-maximal effect. Put shortly:
as §1

Test [19] in a line: qHTS of pediatric cancer cell lines to identify multiple opportunities for drug repurposing: Confirmatory screen for SK-N-MC cells (AID 1347111).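 Note: cells exposed to compound for 48 h before the readout; nearly all actives have a fitted effect of over 70% in size.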 Note: potency is the fitted concentration of half-maximal effect. The procedure, abridged: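 Metabolically active cells were quantified by ATP-dependent luminescence (CellTiter-Glo, 15 min at room temperature) following 48 h treatment. Cells had been plated at 500-1,000 per well and settled for 5 h beforehand.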

The structures appear in SMILES notation. Where “and” joins values, the source holds several entries; their conditions need not be identical. Equal values may be shown once. Results filed as inconclusive are left out. Calls of active or inactive are those of the source. Calls come from the whole dose curve; as a rule, active = well fitted curve in the direction sought with a large enough effect; inconclusive = small, poorly fitted or top-dose-only effect, or another doubt; inactive = no such curve, though single readings can be large; an effect the other way counts as inactive or inconclusive.

Take `NS(=O)(=O)c1cc2c(cc1Cl)NC(C(Cl)Cl)NS2(=O)=O` (stereo not drawn): the Potency result in [1], in [2], in test [3], in test [4], in test [5] and in [6] was “inactive” in each case. In addition, the Potency entry in test [7], in [8], in test [9], in test [10], in test [11] and in [12] was “inactive” in each case.

Consider `CNNCc1ccc(C(=O)NC(C)C)cc1`, for which the Potency result in test [1], in test [2], in test [3], in test [4], in [5] and in [6] was “inactive” in each case. Also, the Potency result in test [7], in test [8], in test [9], in [10], in test [11] and in test [12] was “inactive” in each case. Moreover, the Potency result in test [13], in test [14], in [15], in [16] and in test [17] was “inactive” throughout.

Regarding `CCCc1cc(C(N)=S)ccn1`, the Potency entry in [1], in test [2], in test [3], in test [4], in [5] and in test [6] was “inactive” in each case. Moreover, the Potency entry in [7], in test [8], in test [9], in test [10], in [11] and in test [12] was “inactive” throughout. Further, the Potency result in [13] is “inactive”.

For `CN(C)CCc1c[nH]c2ccc(CS(=O)(=O)N3CCCC3)cc12`, the Potency result in test [1], in test [2], in test [3], in [4], in [5] and in test [6] was “inactive” in each case. Also, the Potency entry in test [7], in test [8], in [9], in [10], in [11] and in [12] was “inactive” throughout. Moreover, in test [13], the Potency entry was “inactive”.

For the molecule `COc1c(N2CCNC(C)C2)c(F)cc2c(=O)c(C(=O)O)cn(C3CC3)c12` (stereo not drawn), the Potency result in [1], in test [2], in [3], in test [4], in [5] and in test [6] was “inactive” throughout. The Potency entry in test [7], in test [8], in test [9], in test [10], in test [11] and in [12] was “inactive” each time. Moreover, the Potency entry in [13] was “inactive”.

Take `CCCOc1ccc(C(=O)OCCN(CC)CC)cc1N`: the Potency result in test [1], in [2], in test [3], in test [4], in [5] and in test [6] was “inactive” throughout. Also, the Potency result in [7], in [8], in [9], in test [10], in test [11] and in test [12] was “inactive” throughout.

Consider `O=C(O)c1cccnc1`, for which the Potency entry in [1], in test [2], in test [3], in test [4], in [5] and in test [6] was “inactive” in each case. For the same molecule, the Potency entry in [7], in test [8], in test [9], in test [10], in test [11] and in [12] was “inactive” throughout. Also, in test [13], the Potency result was “inactive”.

For the molecule `CCc1cc(C(N)=S)ccn1`, the Potency result in test [1], in [2], in [3], in test [4], in test [5] and in test [6] was “inactive” in each case. Besides, the Potency result in test [7], in test [8], in test [9], in test [10], in test [11] and in test [12] was “inactive” each time. In test [13], the Potency entry was “inactive”.

Take `CC1=NN(c2ccccc2)C(=O)C1`: the Potency result in test [1], in test [2], in test [3], in test [4], in [5] and in test [6] was “inactive” throughout. Moreover, the Potency result in test [7], in test [8], in [9], in [10], in test [11] and in test [12] was “inactive” in each case. For the same molecule, the Potency result in test [13] was “inactive”.

`Nc1nc(=S)c2[nH]cnc2[nH]1`: the Potency is 1.68 µM (active) and 2.35 µM (active) in test [1]; 7.5 µM (active) and 4.69 µM (active) in test [2]; 6.87 µM (active) and 5.41 µM (active) in test [3]; 2.99 µM (active) and 3.32 µM (active) in [4]; 2.35 µM (active) in test [5]; 8.71 µM (active) and 7.69 µM (active) in test [6]. Moreover, the Potency was 13.3 µM (active) in [7]; 872 nM (active) and 1.72 µM (active) in test [8]; 5.85 µM (active) and 4.14 µM (active) in test [18]; 11.7 µM (active) and 7.37 µM (active) in test [19]; 2.93 µM (active) and 2.33 µM (active) in test [15]; 2.61 µM (active) and 1.47 µM (active) in test [16]. In addition, in test [17], the Potency is 2.61 µM (active). In addition, the Potency result in test [10] and in [11] was “inactive” in each case.

For the molecule `N[C@@H](C(=O)N[C@@H]1C(=O)N2C(C(=O)O)=C(Cl)CS[C@H]12)c1ccccc1`, the Potency entry in test [1], in [2], in [3], in test [4], in test [5] and in [6] was “inactive” in each case. For the same molecule, the Potency entry in test [7], in test [8], in test [9], in [10], in test [11] and in test [12] was “inactive” in each case. Besides, the Potency entry in test [13] was “inactive”.

As for `COc1nc(N)nc2c1ncn2[C@@H]1O[C@H](CO)[C@@H](O)[C@@H]1O`, the Potency result in [1], in [2], in [3], in [4], in test [5] and in test [6] was “inactive” in each case. The Potency result in [7], in test [8], in test [9], in test [10], in [11] and in [12] was “inactive” throughout. Further, the Potency result in [18], in test [15], in test [16] and in test [17] was “inactive” throughout. Also, in test [19], the Potency was 2.93 µM (active).

With `NNC(=O)c1ccncc1`, the Potency entry in [1], in test [2], in test [3], in test [4], in test [5] and in [6] was “inactive” each time. Further, the Potency entry in test [7], in test [8], in test [9], in test [10], in [11] and in test [12] was “inactive” throughout.

As to `CC(C)OC(=O)C(C(=O)OC(C)C)=C1SC=CS1`, the Potency entry in test [1], in test [2], in test [3], in test [4], in [5] and in test [6] was “inactive” in each case. Besides, the Potency result in test [7], in [9], in test [10], in [11] and in test [12] was “inactive” throughout.

Consider `CC(C)NCC(O)c1ccc(NS(C)(=O)=O)cc1` (stereo not drawn), for which the Potency result in test [1], in [2], in test [3], in test [4], in test [5] and in test [6] was “inactive” throughout. The Potency result in test [7], in [8], in test [9], in test [10], in [11] and in [12] was “inactive” in each case. Besides, the Potency entry in test [18], in test [19], in test [14], in test [15], in [16] and in test [17] was “inactive” throughout.

`CCCN[C@H]1CCc2nc(N)sc2C1`: the Potency entry in test [1], in [2], in test [3], in test [4], in [5] and in test [6] was “inactive” each time. The Potency result in test [7], in test [8], in test [9], in test [10], in test [11] and in test [12] was “inactive” each time. Besides, in test [13], the Potency entry was “inactive”.
